# In PubChem BioAssay:
# This is one part of the list. Results filed as inconclusive are left out. The source made the active and inactive calls.
# Tests used:
# [1] = inhibitors of TNFa-induced NFkB p65 translocation, primary screen, imaging, HUVEC, MLSMR starter and 10KST1 sets (AID 438;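 active = inhibition above 20% together with a positive visual image hit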;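 note: compound added about 3h40 before a 20 min TNFalpha stimulation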;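 for inhibition: signal is the nuclear over cytoplasmic p65 intensity ratio per well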); details: HUVEC TNFa-induced p65 nuclear translocation; cell count: measured here: nuclei count (cytotoxicity indicator), at 2.08 µM; inhibition: at 2 µM, stronger effect = higher value, 0% TNFa-plus-vehicle, 100% no-TNFa wells
# [2] = inhibitors of mutant huntingtin aggregation, primary screen, imaging, exon1htt(103Q)mCFP cells, high-content imaging (AID 483;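 active = visual image review flags a hit and inhibition of aggregation exceeds 20%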;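 note: compound exposure lasted 3 days before fixation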;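 for nuclei count: percent of the per-plate median nuclei count of sample wells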); details: exon1htt(103Q)mCFP cell line, aggregate imaging, at 2 µM; inhibition of aggregation: stronger effect = higher value; nuclei count: measured here: cell count, toxicity
# [3] = inhibitors of E-selectin induction by TNFa, primary screen, imaging, HUVEC, immunofluorescence, MLSMR starter and 10KST1 sets (AID 487;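 active = visually confirmed hit in the image check and inhibition above 20%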;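 for inhibition: signal is fraction of cell area covered by stained E-selectin grains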;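 for nuclei count: 100% = median nuclei count of all wells on the same plate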); details: HUVEC TNFalpha-induced E-selectin immunofluorescence imaging, at 2 µM; inhibition: stronger effect = higher value; nuclei count: measured here: cell number, toxicity
# [4] = DUSP6 inhibitors restoring Erk phosphorylation by chemical complementation, primary imaging in DUSP6-transfected HeLa (AID 609;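 active = compounds giving at least 50% inhibition in the cell-based MKP-3 phosphatase rescue imaging test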;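 for inhibition: phospho-Erk level distribution per well compared with pooled transfected vehicle control wells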); details: HeLa MKP-3 transfected, phospho-Erk imaging KS statistic, at 10 µM, cells stimulated with TPA for 15 min
# [5] = target: Dual specificity protein phosphatase 6 (Homo sapiens) (UniProt Q16828); assay: as above; details: HeLa MKP-3 transfected, phospho-Erk imaging KS statistic; at 10 µM; stronger effect = higher value; cells stimulated with TPA for 15 min
# Dual specificity protein phosphatase 6 (Homo sapiens), sequence (Q16828 whole entry, looked up): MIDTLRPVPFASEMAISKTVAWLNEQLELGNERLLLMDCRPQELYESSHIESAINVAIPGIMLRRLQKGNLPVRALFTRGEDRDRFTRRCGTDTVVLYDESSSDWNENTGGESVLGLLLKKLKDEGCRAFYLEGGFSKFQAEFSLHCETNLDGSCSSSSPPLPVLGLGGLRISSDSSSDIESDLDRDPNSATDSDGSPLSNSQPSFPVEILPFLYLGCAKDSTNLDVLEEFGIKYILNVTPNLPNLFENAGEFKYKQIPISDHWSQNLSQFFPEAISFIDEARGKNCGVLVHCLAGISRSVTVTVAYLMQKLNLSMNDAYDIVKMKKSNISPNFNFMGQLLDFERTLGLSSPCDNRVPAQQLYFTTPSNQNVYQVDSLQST
# [6] = target: Voltage-gated potassium channel subunit beta-2 (Rattus norvegicus) (UniProt P62483); assay: KvBeta enzyme negative modulators, primary screen, biochemical, NADPH fluorescence (AID 622;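 active = fluorescence slope higher than the sample average by over 3 SD, cut at about -0.22 in these data, passing the limit was not always enough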;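 note: slope of raw intensity against log time taken from 70 to 1610 s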); details: recombinant KvBeta, 4-cyanobenzaldehyde reduction, at 10 µM, stronger effect = higher value
# Voltage-gated potassium channel subunit beta-2 (Rattus norvegicus), sequence (P62483 whole entry, looked up): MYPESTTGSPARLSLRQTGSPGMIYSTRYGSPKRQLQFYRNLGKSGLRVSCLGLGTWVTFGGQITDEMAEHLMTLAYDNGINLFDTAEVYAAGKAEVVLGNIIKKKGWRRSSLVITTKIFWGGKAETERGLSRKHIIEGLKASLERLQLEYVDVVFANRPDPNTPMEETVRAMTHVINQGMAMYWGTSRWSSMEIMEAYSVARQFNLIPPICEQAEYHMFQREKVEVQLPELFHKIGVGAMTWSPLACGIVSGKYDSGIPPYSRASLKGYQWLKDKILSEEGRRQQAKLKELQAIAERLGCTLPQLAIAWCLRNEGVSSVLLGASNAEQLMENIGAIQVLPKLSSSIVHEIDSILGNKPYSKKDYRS
# [7] = target: Voltage-gated potassium channel subunit beta-2 (Rattus norvegicus) (UniProt P62483); assay: KvBeta positive modulators, primary screen, biochemical, NADPH fluorescence (AID 623;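 active = NADPH fluorescence slope more negative than the mean of all samples by about 3 SD, 99.7% confidence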;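 note: fluorescence intensity change per second fitted from 20 to 320 s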); details: Recombinant KvBeta, NADPH fluorescence decrease slope, 10 min; at 10 µM; stronger effect = lower value
# [8] = target: Alpha-2C adrenergic receptor (Homo sapiens) (UniProt P18825); assay: modulators of alpha2C/GIRK thallium flux, primary screen, cell-based, HEK293 alpha2C/GIRK1/2 (AID 624;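 active = fluorescence slope after compound addition differing from the mean of all screened samples at 99.7% confidence, in either direction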;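 note: slope of fluorescence ratio to pre-addition baseline per second over 15 to 24 s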); details: thallium flux BTC fluorescence, at 10 µM, actives lie on both sides
# Alpha-2C adrenergic receptor (Homo sapiens), sequence (P18825 whole entry, looked up): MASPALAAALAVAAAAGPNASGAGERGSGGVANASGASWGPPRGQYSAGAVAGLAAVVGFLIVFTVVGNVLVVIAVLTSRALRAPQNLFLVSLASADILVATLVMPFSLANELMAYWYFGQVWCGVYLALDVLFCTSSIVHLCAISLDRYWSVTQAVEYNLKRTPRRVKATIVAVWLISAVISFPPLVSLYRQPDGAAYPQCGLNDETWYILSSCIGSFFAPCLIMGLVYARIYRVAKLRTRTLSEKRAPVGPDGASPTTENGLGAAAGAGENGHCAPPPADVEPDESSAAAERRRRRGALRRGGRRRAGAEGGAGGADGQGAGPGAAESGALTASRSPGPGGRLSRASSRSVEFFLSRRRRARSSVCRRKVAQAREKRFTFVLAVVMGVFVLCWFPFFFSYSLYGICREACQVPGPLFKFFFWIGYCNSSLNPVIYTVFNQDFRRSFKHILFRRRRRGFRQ
# [9] = inhibitors of Chlamydomonas gravitaxis, primary screen, whole organism, Chlamydomonas reinhardtii, WT vs cilia-less mutant, absorbance, 96-well (AID 463189;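 active = inhibition at or above 50% relative to wild type and mutant plate controls; inactive = inhibition below 50%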;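 note: 0% = wild type cc124 cells in DMSO and 100% = ciliumless bld1 mutant cells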); details: OD600 absorbance, 2 days, at 10 µM, stronger effect = higher value
# [10] = inhibitors of Sendai virus-induced IRF3 signaling, primary screen, TLR/RLR signaling modifier project, cell-based, Sendai virus stimulus, luciferase, 10K MLSCN set (AID 602276;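 active = inhibition at or above 50% at 10 µM; inactive = inhibition below 50%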;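 note: firefly luciferase from ISG56 promoter only with Renilla not read in this screen; 0% = Sendai virus plus DMSO and 100% = medium plus DMSO without virus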); details: HEK293 RL24 IRF3 luciferase reporter, at 10 µM, stronger effect = higher value
# [11] = inhibitors of poly I:C-induced TLR3 signaling, primary screen, cell-based, poly I:C stimulus, luciferase, 10K MLSCN set (AID 602277;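 active = inhibition of the reporter signal at or above 50%; inactive = inhibition below 50%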); details: HEK293-TLR3 RL24 IRF3 luciferase reporter, at 10 µM, stronger effect = higher value
# [12] = target: Solute carrier family 12 member 5 (Homo sapiens) (UniProt Q9H2X9); assay: KCC2 modulators in sodium-free buffer, confirmation, cell-based, HEK293 KCC2, thallium flux, secondary assay (AID 1713;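 active = thallium flux slope above the same plate's solvent-only control mean plus 3 SD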); details: FluoZin2 fluorescence, at 10 µM, stronger effect = higher value
# Solute carrier family 12 member 5 (Homo sapiens), sequence (Q9H2X9 whole entry, looked up): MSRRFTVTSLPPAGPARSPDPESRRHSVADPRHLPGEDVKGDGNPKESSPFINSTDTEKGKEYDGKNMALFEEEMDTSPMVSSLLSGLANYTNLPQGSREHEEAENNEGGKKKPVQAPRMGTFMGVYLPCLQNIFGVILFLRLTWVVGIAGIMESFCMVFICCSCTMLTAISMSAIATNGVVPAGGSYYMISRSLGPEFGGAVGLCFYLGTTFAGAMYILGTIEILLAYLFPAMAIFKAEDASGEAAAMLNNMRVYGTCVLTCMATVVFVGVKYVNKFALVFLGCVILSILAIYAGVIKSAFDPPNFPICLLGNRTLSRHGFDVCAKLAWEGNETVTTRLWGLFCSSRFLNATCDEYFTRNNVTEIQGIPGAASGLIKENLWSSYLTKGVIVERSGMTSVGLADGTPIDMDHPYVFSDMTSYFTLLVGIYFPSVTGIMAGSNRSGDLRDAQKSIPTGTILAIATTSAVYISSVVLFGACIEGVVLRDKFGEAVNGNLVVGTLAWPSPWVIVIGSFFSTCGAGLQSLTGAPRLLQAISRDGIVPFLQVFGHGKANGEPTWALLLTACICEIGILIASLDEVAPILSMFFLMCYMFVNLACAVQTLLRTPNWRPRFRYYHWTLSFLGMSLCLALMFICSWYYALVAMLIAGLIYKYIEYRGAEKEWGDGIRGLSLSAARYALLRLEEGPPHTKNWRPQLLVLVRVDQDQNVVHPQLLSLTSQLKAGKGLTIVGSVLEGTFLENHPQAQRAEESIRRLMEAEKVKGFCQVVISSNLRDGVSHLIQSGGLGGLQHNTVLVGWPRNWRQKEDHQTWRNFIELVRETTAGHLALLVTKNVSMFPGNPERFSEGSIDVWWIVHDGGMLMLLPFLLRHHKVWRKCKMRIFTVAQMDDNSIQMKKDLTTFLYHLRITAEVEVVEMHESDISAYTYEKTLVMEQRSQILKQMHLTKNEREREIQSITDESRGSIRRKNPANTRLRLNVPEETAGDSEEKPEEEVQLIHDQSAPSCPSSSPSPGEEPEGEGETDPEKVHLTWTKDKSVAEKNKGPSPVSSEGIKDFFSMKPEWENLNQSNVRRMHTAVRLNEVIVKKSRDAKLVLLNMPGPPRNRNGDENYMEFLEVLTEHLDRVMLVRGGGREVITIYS
# [13] = target: Solute carrier family 12 member 5 (Homo sapiens) (UniProt Q9H2X9); assay: KCC2 modulators without ouabain present, confirmation, cell-based, HEK293 KCC2, thallium flux, FluoZin2, secondary assay 2 (AID 1715;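 active = thallium flux slope more than 3 SD above or below the plate's solvent-only control mean, mostly below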;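 note: raw slope with 0.1% DMSO as baseline and bumetanide as block control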); details: HEK293-KCC2, thallium flux FluoZin2 fluorescence; at 10 µM; actives lie on both sides; F/F0 rise rate, 10–20 s post-thallium
# [14] = thallium flux modulation in parental HEK cells, confirmation, counter-screen for KCC2 modulator project, cell-based, counterscreen 1 (AID 1716); details: HEK293 parental cells, thallium flux FluoZin2, ouabain; at 10 µM; baseline-ratio fluorescence slope, 10–20 s after thallium
# [15] = target: Solute carrier family 12 member 5 (Homo sapiens) (UniProt Q9H2X9); assay: KCC2 inhibitors and activators, ouabain retest, confirmation, HEK-KCC2 cells (AID 1717;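 active = thallium flux slope beyond 3 SD from same-plate DMSO control mean in most replicates, usually higher, sometimes lower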;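 note: slope of initial-normalized fluorescence between seconds 10 and 20 after thallium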); details: HEK293-KCC2, thallium flux FluoZin2 fluorescence, at 10 µM, bidirectional: low = inhibitor, high = activator
# [16] = native HEK Tl+ uptake effects, second counter-screen – HEK cells, counterscreen 2, counter-screen for KCC2 modulator project, confirmation (AID 1718;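 active = thallium flux slope above the same plate's solvent-control mean plus 3 SD in both duplicate wells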;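 note: run without ouabain in cells lacking the KCC2 cotransporter; slope of fluorescence scaled to its starting value between 10 and 20 s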); details: HEK293 parental, thallium flux FluoZin-2 fluorescence slope; at 10 µM
# PubChem AID 1714 = details: HEK293-KCC2 + bumetanide/ouabain, thallium flux FluoZin2; at 10 µM; stronger effect = higher value
# [17] = measured here: cell density z-score
# [18] = measured here: nuclear c-Myc green intensity z-score
# [19] = measured here: nuclear pErk red intensity z-score, stronger effect = higher value
smiles,measurement,setting,value
CCCCOc1ccc(CC(=O)NO)cc1,cell count,[1],619
same,inhibition,[1],-10.2% (inactive)
same,inhibition of aggregation,[2],-11.8% (inactive)
same,nuclei count,[2],91%
same,inhibition,[3],-41.8% (inactive)
same,nuclei count,[3],111%
same,z-score,[4]; [17],-0.368
same,z-score,[4]; [18],-0.467
same,z-score,[4]; [19],-0.347
same,inhibition,[5],-0.493% (inactive)
same,fluorescence slope,[6],-0.547 (inactive)
same,NADPH fluorescence slope,[7],-4.3e-05 (inactive)
same,slope,[8],0.00497 (inactive)
same,inhibition,[9],7.46% (inactive)
same,inhibition,[10],13.6% (inactive)
same,inhibition,[11],31.2% (inactive)
CCOC(=O)c1ccccc1N1C(=O)C2Sc3[nH]c(=O)sc3C(/C=C/c3ccccc3)C2C1=O (stereo unspecified),normalised thallium flux (F/F0 slope),[12],0.00694 (inactive)
same,normalized thallium flux,[13],0.0266 (active)
same,thallium flux rate (normalised fluorescence),[14],0.00732 (inactive)
same,"raw Tl+ flux slope (below DMSO = inhibition, above = activation)",[15],0.00834 (active)
same,thallium flux slope,[16],0.0106 (inactive)
Cn1c(/C(C#N)=C/Nc2ccccn2)nc2ccccc21,cell count,[1],346
same,inhibition,[1],4.3% (inactive)
same,inhibition of aggregation,[2],-16.9% (inactive)
same,nuclei count,[2],88.4%
same,inhibition,[3],-44% (inactive)
same,nuclei count,[3],135%
same,z-score,[4]; [17],-0.331
same,z-score,[4]; [18],-0.988
same,z-score,[4]; [19],1.63
same,inhibition,[5],5.26% (inactive)
same,fluorescence slope,[6],-0.224 (inactive)
same,NADPH fluorescence slope,[7],-0.000107 (inactive)
same,slope,[8],0.00613 (inactive)
same,inhibition,[9],2.14% (inactive)
same,inhibition,[10],-13.3% (inactive)
same,inhibition,[11],-19.7% (inactive)
Cc1ccc(C(=O)NC(=S)Nc2ccccc2C)cc1,normalized thallium flux,PubChem AID 1714,0.0441 (active)
same,normalized thallium flux,[13],0.0421 (active)
same,thallium flux rate (normalised fluorescence),[14],0.0432 (active)
same,"raw Tl+ flux slope (below DMSO = inhibition, above = activation)",[15],0.0453 (active)
same,thallium flux slope,[16],0.0284 (active)
Cc1[nH]n(-c2ccccc2)c(=O)c1N=Nc1ccccc1C(=O)N1CCCCC1,normalized thallium flux,PubChem AID 1714,0.0338 (active)
same,normalized thallium flux,[13],0.03 (inactive)
same,thallium flux rate (normalised fluorescence),[14],0.0142 (active)
same,"raw Tl+ flux slope (below DMSO = inhibition, above = activation)",[15],0.0253 (active)
CC[C@@H](C)[C@@H](C(=O)N1CCN(C(=O)OC(C)(C)C)CC1)n1cc(CCC(=O)O)nn1,normalised thallium flux (F/F0 slope),[12],0.0104 (inactive)
same,normalized thallium flux,[13],0.0349 (inactive)
same,thallium flux rate (normalised fluorescence),[14],0.00923 (active)
same,"raw Tl+ flux slope (below DMSO = inhibition, above = activation)",[15],0.0234 (inactive)
same,thallium flux slope,[16],0.0111 (inactive)
Cc1ccc(-c2noc(CN3CCN(Cc4ccccc4)CC3)n2)cc1,normalised thallium flux (F/F0 slope),[12],0.0176 (inactive)
same,thallium flux rate (normalised fluorescence),[14],0.00768 (inactive)
same,"raw Tl+ flux slope (below DMSO = inhibition, above = activation)",[15],0.0139 (inactive)
same,thallium flux slope,[16],0.0101 (inactive)
Cc1cccc(COc2ccc(/C(O)=C3\C(=O)C(=O)N(CCN(C)C)C3c3ccncc3)cc2)c1 (stereo unspecified),cell count,[1],526
same,inhibition,[1],3.2% (inactive)
same,inhibition of aggregation,[2],-20.7% (inactive)
same,nuclei count,[2],106%
same,inhibition,[3],-20.5% (inactive)
same,nuclei count,[3],126%
same,z-score,[4]; [17],-1.17
same,z-score,[4]; [18],0.707
same,z-score,[4]; [19],-0.252
same,inhibition,[5],-1.75% (inactive)
same,fluorescence slope,[6],-0.434 (inactive)
same,NADPH fluorescence slope,[7],-0.000161 (inactive)
same,slope,[8],0.00578 (inactive)
same,inhibition,[9],-10.1% (inactive)
same,inhibition,[10],9.07% (inactive)
same,inhibition,[11],4.16% (inactive)
CCOC(=O)c1c(NC(=S)NC)sc2c1CCCC2,normalised thallium flux (F/F0 slope),[12],0.0181 (active)
same,normalized thallium flux,[13],0.0972 (active)
same,thallium flux rate (normalised fluorescence),[14],0.0987 (active)
same,thallium flux slope,[16],0.101 (active)
CCn1cc(C(=O)O)c(=O)c2cc(F)c(N3CCNCC3)nc21,cell count,[1],528
same,inhibition,[1],-1.9% (inactive)
same,inhibition of aggregation,[2],-5% (inactive)
same,nuclei count,[2],88.6%
same,inhibition,[3],-53.3% (inactive)
same,nuclei count,[3],92.8%
same,z-score,[4]; [17],1.02
same,z-score,[4]; [18],-0.267
same,z-score,[4]; [19],-1.93
same,inhibition,[5],7.39% (inactive)
same,fluorescence slope,[6],-0.463 (inactive)
same,NADPH fluorescence slope,[7],-5.7e-05 (inactive)
same,slope,[8],0.00463 (inactive)
same,inhibition,[9],-14% (inactive)
same,inhibition,[10],3% (inactive)
same,inhibition,[11],17.6% (inactive)
